# In the library only some 2.5% were active in any assay of this set; here they are far more common.
# Vaccinia Venus – vaccinia inhibition (Venus reporter); Vaccinia virus Venus reporter expression, fluorescence; AID 720580; 330,000 compounds, 0.46% hits; Potency, µM (highest dose often 36.5 µM), for the others: at the highest dose activity change, negative = inhibition, usual class: inhibitors; calls by dose curve; tested in A549 cells; note: nearly all actives have a fitted effect of over 30% in size
# Marburg entry inh – Marburg virus entry inhibition. Marburg virus pseudotyped entry inhibition, cell reporter. Potency, µM (titrated, usually from 37.8 µM), inactives show at the top dose activity change, negative = inhibition, usual class: inhibitors. 300,000 compounds, 1.8% hits. AID 540276; calls by dose curve; tested in HEK293 cells
# LASV entry inh – blocks Lassa virus binding to or entry into cells. Lassa virus pseudotype entry inhibition, cell reporter. Potency, µM (top dose mostly 37.9 µM), for the others: top-dose activity change, negative = inhibition, most hits filed as inhibitors. 300,000 compounds, 1.2% hits. AID 540256; calls by dose curve; tested in HEK293 cells; note: nearly all actives have a fitted effect of over 50% in size
# Vaccinia mCherry – inhibitors of vaccinia virus infection (mCherry reporter signal); AID 720579; Vaccinia virus mCherry reporter infection, fluorescence; Potency, µM (highest dose often 36.5 µM), without a hit: at the highest dose activity change, negative = inhibition, actives largely listed as inhibitors; 310,000 compounds, 0.63% hits; calls by dose curve; tested in A549 cells; note: nearly all actives have a fitted effect of over 35% in size
# Numbers without * were called inactive; i = inactive; ? = inconclusive; . = no result given; ! = not confirmed by another sample; [ ] = another dose, or the depositor's remark. % is set by controls: 0 for no effect and ±100 for the full control effect; potency is the fitted concentration of half-maximal effect.
SMILES,Vaccinia Venus,Marburg entry inh,LASV entry inh,Vaccinia mCherry
O=C(O)CCS(=O)(=O)c1nc(-c2cccs2)cc(C(F)(F)F)n1,.,-11%,-14%,.
COc1ccc(CCNC(=O)c2ccc3nc(-c4ccco4)c(-c4ccco4)nc3c2)cc1OC,.,10µM*,8.2µM*,.
CCOC(=O)c1c(NC(=O)C2C3CCC(O3)C2C(=O)O)sc(C)c1-c1ccc(C)cc1 (stereo not drawn),11µM*,-2%,-19%,.
Nc1cc(OC(=O)c2ccc(F)cc2)nn1S(=O)(=O)c1ccc(F)cc1,-17%,-7%[46.1 µM],2µM*,-24%
CC(C)CCC(CCN1CCOCC1)c1ccc2c(c1)OCO2 (stereo not drawn),.,12µM*,-22%,.
COc1ccc(-c2nc3n(n2)C(=O)C[C@@H](c2ccco2)S3)cc1,.,10%,.,.
Fc1ccc(-c2nnc(NC3=NCCCCC3)o2)cc1,-26%,?,1µM*,.
O=[N+]([O-])/C=C/c1c(Cl)cccc1Cl,-17%,10µM*,-5%,-6%
Nc1cccc(-c2c[nH]c3ncc(-c4cccnc4)cc23)c1,10µM*,.,.,?
O=C(NNc1ccccc1F)c1sccc1Cl,-14%,.,.,-19%
COc1ccc2cc(-c3c(-c4ccncc4)nc(-c4ccc(S(C)(=O)=O)cc4C)n3C)ccc2c1,.,.,7.9µM*,.
Clc1ccc(SCc2cc(N3CCOCC3)nc(-c3ccccn3)n2)cc1,?,?,?,7.9µM*
CN(CCC#N)c1ccc(/C=C(\C#N)c2ccccn2)cc1,-23%,8.2µM*,2.2µM*,-5%
CCCCN(c1ccccc1)S(=O)(=O)c1ccc2c(c1)CC(C)N2C(=O)C1CC1 (stereo not drawn),-8%,.,?,-10%
Cc1cc(Cl)ccc1OCC(=O)Nc1cccc(-c2nc3ccccc3o2)c1,?,.,.,-11%
O=C(CN1Cc2ccccc2OC(c2ccsc2)C1)N1CCC(c2nc3ccccc3[nH]2)CC1 (stereo not drawn),-12%,.,.,-17%
Nc1nc(-c2ccc(-c3ccccc3)cc2)cs1,?,?,-27%[46.1 µM],?
c1ccc(N2CCN(c3nc4cc5c(cc4s3)OCCO5)CC2)cc1,.,23%,-1%,.
CN=c1nc(-c2ccccc2)n(-c2ccccc2)s1,-25%,14µM*!,23µM*,-15%
COc1cc(OC)cc(C(=O)Nc2ccc3nc4c(c(Nc5ccc(OC)c(OC)c5)c3c2)CCCC4)c1,?,2.5µM*,?,?
SCc1nc2ccccc2[nH]1,-11%,.,.,-22%
CCCCCCC[n+]1c(/C=C/c2ccc(N(C)C)cc2)sc2ccccc21,29%,.,.,?
O=C(c1ccco1)N1N=C(c2ccc(Br)cc2)CC1(O)C(F)(F)F (stereo not drawn),-26%,10µM*,?,-11%
Cc1ccc(Cl)cc1NC1=C/C(=N\S(=O)(=O)c2cccs2)c2ccccc2C1=O,?,?,6.5µM*,25µM*
CCn1nc(-c2ccccc2C)nc2c(=O)n(C)c(=O)nc1-2,6.3µM*,.,.,5.6µM*
SMILES,Vaccinia Venus,Marburg entry inh,LASV entry inh,Vaccinia mCherry
CCCC(=O)NCCc1c(I)[nH]c2ccc(OC)cc12,-18%,.,.,-4%
CCCNC(=O)OCc1cccnc1Sc1ccc(C)cc1,4%,?,10µM*,-3%
Cc1cc(C(=O)Nc2ccc(N3CCCCC3)cc2)no1,-2%,?,11µM*,i
Cc1ccc2nc(-c3ccccc3)cn2c1,0%,0.45µM*,0.32µM*,i
CCC[C@@H]1[C@@H]2C(=O)N(c3ccccc3OC)C(=O)[C@H]2ON1c1ccccc1,.,2%,.,.
COc1ccc(C(=O)Nc2ccc(-c3ccc(C)o3)cc2)cc1S(=O)(=O)N1CCOCC1,?,13µM*,7.9µM*,?
COC(=O)CNC(c1ccccc1)c1cc(Cl)ccc1NC(=O)c1cccc(Cl)c1 (stereo not drawn),-4%,10µM*,9%,-14%
CCCOCc1cc(CN2CCN(c3cccc(Cl)c3)CC2)c(O)c2ncccc12,-23%[7.34 µM],?,?,2.8µM*
O=C(Nc1cccc(Cl)c1)c1c(NC(=O)C(F)(F)F)sc2c1CCCC2,?,.,?,13µM*
COc1ccccc1NS(=O)(=O)c1cccc(NC(=O)Nc2ccc(Cl)cc2)c1,?,?,6.3µM*,i
C=CCN1c2ccccc2[C@]23CCC(=O)N(CCOC)C2=NC(C(=O)OC)=C(C(=O)OC)[C@H]13,.,13%[14.2 µM],?,.
CCCOc1cccc(C(=O)Nc2cccnc2)c1,-13%,-11%,19%,14µM*
CC(C)CCNC(=O)c1cccc(S(=O)(=O)N2CCc3ccccc32)c1,-30%,?,4µM*,?
CCOc1ccc(Br)cc1S(=O)(=O)Nc1ccc(C(=O)OCC(=O)N(C)c2ccccc2)cc1,-10%,-12%,10%,-21%
Oc1ccccc1-c1nc(/C=C/c2ccccc2)nn1-c1ccccc1,1%,?,-7%[46.1 µM],-5%
CCN(C(=O)CSc1nc2ccccc2n1CC(=O)Nc1ccc(F)cc1F)c1ccccc1,-13%,.,11µM*,-1%
CCCn1nnc(NC(=S)NC(=O)Cc2ccccc2)n1,?,-3%[46.1 µM],0%[46.1 µM],2.2µM*
CC(=O)Nc1ccc(NC(=O)C(C)N2CCN(S(=O)(=O)c3ccc(C)cc3)CC2)cc1 (stereo not drawn),-18%,?,?,-13%
COc1ccc(CN2CCOc3ccc(CN4CCC(Oc5cccnc5)CC4)cc3C2)cc1,-25%,.,.,-12%
CC(=O)C1=C(C)N(CC#C[Si](C)(C)C)C(=O)N(C(C)=O)C1c1ccccc1 (stereo not drawn),.,-12%[14.2 µM],?,.
O=[S+]1([O-])N[C@@H]2Cc3ccccc3[C@@H]2Oc2cc(Br)ccc21,.,.,-3%[46.1 µM],.
Cc1cc(=O)c2ccccc2n1CC(=O)NCc1ccccc1,-18%,10µM*,?,-2%
Cc1c(C(=O)N2CC[C@@H]3CCCC[C@H]3C2)sc2ncnc(NCCc3ccccn3)c12,5%,.,.,-5%
COc1ccc(-c2csc(N)n2)cc1,?,?,-21%,14µM*
CC(CCN1CCCCc2nc(C)c(C)cc21)=NO[C@H](C)c1cn([C@@H]2COC[C@@H]2O)nn1,.,4%[14.2 µM],.,.
SMILES,Vaccinia Venus,Marburg entry inh,LASV entry inh,Vaccinia mCherry
Cc1cc2c(c(=O)n1Cc1ccccc1)[C@H]1O[C@](c3ccsc3)(Cc3ccccc31)O2,.,-12%[14.2 µM],.,.
CC(C(=O)c1ccccc1)[n+]1cccc(Cl)c1 (stereo not drawn),?,.,.,-19%
CN(C)S(=O)(=O)c1ccc(NC(=O)CSc2nc3ccccc3n2-c2ccccc2)cc1,-21%,?,18µM*,?
Cc1ccc(C)c2c1CCC(=Cc1ccccc1[N+](=O)[O-])C2=O,-12%,.,.,-18%
O=C(/C=C/c1ccccc1)NC(=S)NNC(=O)c1cnccn1,-16%[7.34 µM],?,7.9µM*,-23%[7.34 µM]
C/C(=N\N1C(=O)c2ccccc2NC1c1ccco1)c1ccccc1O (stereo not drawn),.,8.2µM*,?,.
COc1ccc(S(=O)(=O)N2CCOCC2)cc1NC(=O)c1ccccc1-c1ccc(C(F)(F)F)cc1,-9%,?,6.3µM*,-21%
